# In the supplement of paper PMC3334620:
# The full ranking holds about 33,000 sequences; the median of “E-score (-0.5 to 0.5)” is about -0.035, and the highest 2% start at about 0.35. This is one part of a sample in which the highest values are shown more often than they occur.
# Molecular target: T1, Pdr3 (UniProt P33200)
# T1 sequence: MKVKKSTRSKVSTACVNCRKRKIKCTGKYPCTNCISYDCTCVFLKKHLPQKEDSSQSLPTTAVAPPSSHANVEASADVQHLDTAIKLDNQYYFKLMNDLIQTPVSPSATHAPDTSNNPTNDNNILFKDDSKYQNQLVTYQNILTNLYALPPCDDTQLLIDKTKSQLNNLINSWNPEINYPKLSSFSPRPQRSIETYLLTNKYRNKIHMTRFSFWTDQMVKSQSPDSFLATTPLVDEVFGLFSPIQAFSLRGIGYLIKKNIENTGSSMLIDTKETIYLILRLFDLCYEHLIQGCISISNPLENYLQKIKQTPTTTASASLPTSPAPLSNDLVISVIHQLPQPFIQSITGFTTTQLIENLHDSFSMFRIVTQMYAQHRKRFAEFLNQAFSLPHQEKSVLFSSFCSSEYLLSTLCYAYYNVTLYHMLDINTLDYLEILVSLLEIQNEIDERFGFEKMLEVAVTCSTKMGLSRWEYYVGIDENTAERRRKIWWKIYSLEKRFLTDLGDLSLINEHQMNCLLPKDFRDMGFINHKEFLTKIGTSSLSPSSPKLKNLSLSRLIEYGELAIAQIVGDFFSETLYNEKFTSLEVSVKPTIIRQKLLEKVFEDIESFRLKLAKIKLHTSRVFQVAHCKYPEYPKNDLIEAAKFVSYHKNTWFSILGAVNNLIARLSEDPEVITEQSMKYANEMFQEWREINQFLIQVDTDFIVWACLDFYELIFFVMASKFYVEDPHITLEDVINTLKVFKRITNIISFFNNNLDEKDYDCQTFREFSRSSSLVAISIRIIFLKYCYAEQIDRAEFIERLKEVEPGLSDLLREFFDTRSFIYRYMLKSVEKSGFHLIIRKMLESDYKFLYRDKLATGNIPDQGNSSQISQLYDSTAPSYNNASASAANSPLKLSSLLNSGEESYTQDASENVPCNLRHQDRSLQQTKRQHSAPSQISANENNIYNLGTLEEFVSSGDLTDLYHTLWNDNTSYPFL
# Assay: PBM E-score (8-mer binding enrichment) (E-score (-0.5 to 0.5)); higher = stronger / more preferred TF binding
# Details: protein concentration: 200 nM; construct: GST-full length
# How it was run: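 Detection of bound protein used fluorescent anti-GST, with scans normalised by masliner. The proteins were GST-tagged yeast transcription factors applied at about 100-200 nM to universal all-10-mer Agilent arrays made double-stranded by primer extension. Each ungapped eight-base word, pooled with its reverse complement, was scored with an E-score from the Universal PBM Analysis Suite.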
row,Sequence,PBM E-score
1,AAGCCTGT,0.028
2,ACCCCGGT,0.186
3,GTAAGAAC,-0.0573
4,AACCGGGA,0.243
5,GCGTAGCA,0.0185
6,ATGCTCTC,-0.108
7,GGAGATGA,0.094
8,GCCCGGAA,0.459
9,TAAACGGA,0.366
10,CGAGGTCC,0.299
11,CATCTCCG,0.377
12,AGGAAGAA,-0.186
13,GCCCTAAA,-0.219
14,ACCTCAAG,-0.0979
15,CCGGGCAC,0.364
16,CGCGGAGA,0.415
17,GTTTCCAA,-0.274
18,TACCCGGA,0.381
19,ATGATGGC,0.0224
20,ATATCCCG,0.357
21,AAACGGTA,0.172
22,TTATGGAA,0.0348

row,Sequence,PBM E-score
1,CGGTGTAG,-0.0315
2,GGAGCACA,0.0257
3,AAGGGCAC,-0.157
4,AACGGTCA,0.146
5,CCGGGGAC,0.234
6,CCTAGGTA,-0.174
7,AAAACTCT,-0.109
8,GCTTGGCC,-0.00234
9,CTTCACAC,-0.201
10,CTACTGTA,-0.136
11,ACGGAAGT,0.393
12,ACCCGCCG,0.388
13,ACTCCGAT,0.203
14,CTCAAAAA,-0.0515
15,CCGACGGC,0.237
16,ACAATTTG,-0.117
17,CATTCCCG,0.274
18,CGGGCGGA,0.383
19,CGGATTCC,0.454
20,AACCGGCA,0.158
21,ATGGAAGG,-0.197
22,GAGCGGAC,0.0792

row,Sequence,PBM E-score
1,AGGGATCC,0.196
2,ACCCGGTA,0.215
3,AAACTGGC,-0.0559
4,ATCCCCGA,0.303
5,GCTGGCAA,0.0154
6,GTATCTAA,0.0522
7,CTAGAACA,0.0618
8,CCTGGAAG,-0.203
9,TCGATAGA,-0.125
10,CCCTAAGA,-0.243
11,CCCTCGGC,0.173
12,TCGGACCA,0.292
13,AAATGATG,0.133
14,AATCTCCG,0.322
15,AAGGCTTG,-0.0886
16,ACTTCCGA,0.355
17,GCAACGGA,0.413
18,ACAGTTAC,-0.111
19,CCCTTCCA,-0.00559
20,CCACGGCG,0.182
21,ATCGTTTG,0.0176
22,TCGGATAA,0.307

row,Sequence,PBM E-score
1,ATCCGCCC,0.251
2,CCGTTCCG,0.477
3,AACTCGGA,0.296
4,CGGGAACA,0.358
5,TACTCGGA,0.336
6,CCTCGGCC,0.251
7,GCGACACA,-0.0561
8,CGAACTGA,0.0143
9,ACGGAACG,0.48
10,CGAAAGCC,-0.105
11,ACGCTACC,-0.183
12,CGAACTCG,0.17
13,CGCGGTCA,0.307
14,ACCTCGGG,0.158
15,ATCCCGGA,0.417
16,CGCGAGGA,0.135
17,CTTATCCA,-0.00809
18,CGCGCGGA,0.383
19,GGATCTCA,0.0621
20,TCCCATCA,-0.209
21,CAGCCGGC,0.324
22,TCGGAGCA,0.28
